High-throughput results from PubChem.
A selection: hits, their analogues and other compounds. The true share with any hit is near 14%.
Pf growth 48h: P. falciparum growth inhibition at 48 hours (one generation). actives 5.9% (n = 310,000). Potency, µM (titrated, usually from 28.7 µM), usual class: inhibitors. P. falciparum luciferase growth in erythrocytes, 48 h. AID 504832
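Cell-based growth assay: transgenic P. falciparum expressing firefly luciferase, cultured in red cells within RPMI 1640 containing 0.5% w/v Albumax, 24 mM bicarbonate and gentamycin. A drop in luciferase activity indicates inhibition.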
HCMV inh: human cytomegalovirus inhibition; HFF cells, HCMV-luciferase reporter, 72 h; hits give low values; activity change, negative = inhibition, % at 57.5 µM; actives 4.5% (n = 410,000); AID 1259415; in the data active means activity change below about -60%; inconclusive means no clear call, values can overlap the other calls; inactive means above about -39%
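Steps: HFFs plated, 16 h 37C; compounds added; HCMV-luciferase added to MOI 1 PFU/cell; 72 h 37C; OneGlo reagent, 5 min room temperature; luminescence read, normalized to controls.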
Lassa entry inh: blocks Lassa virus binding to or entry into cells. Lassa virus pseudotype entry inhibition, cell reporter. Potency, µM (top dose mostly 37.9 µM), hits mostly inhibitors. actives 1.2% (n = 300,000). AID 540256; calls by dose curve; tested in HEK293 cells; further: nearly all actives have a fitted effect of over 50% in size
HCV inh: HCV inhibition. Potency, µM (series often up to 41.8 µM), hits mostly inhibitors. AID 651820. Huh7.5.1 HCVcc-Cre infection, luciferase reporter, 44 h. actives 3.4% (n = 340,000)
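Cells (1,000/well) were plated 4 h before compound, then infected with HCVcc-Cre virus (~0.5 moi). After 44 h further culture, infection was read as luciferase luminescence following a 15 min substrate incubation at room temperature.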
MARV entry inh: Marburg virus entry inhibition; Marburg virus pseudotyped entry inhibition, cell reporter; Potency, µM (series often up to 37.8 µM), hits mostly inhibitors; actives 1.8% (n = 300,000); calls by dose curve; tested in HEK293 cells
Pf growth 96h: P. falciparum growth inhibition at 96 hours | actives 6.9% (n = 320,000) | P. falciparum luciferase reporter growth, 96 h | Potency, µM (highest dose often 28.7 µM), actives largely listed as inhibitors
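Erythrocytes infected with luciferase-expressing P. falciparum were dispensed at 2% hematocrit and 0.05% parasitemia (final), then incubated with compounds 96 hours at 37 C in 5% CO2. Luminescence after detection reagent addition reported growth.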
Hits are given with their value; n = inactive; u = inconclusive; x = not tested or not shown. Unless noted, the call rests on the fitted dose curve; in most records, active means well fitted inhibition curve with a large enough effect; inconclusive means small, poorly fitted or top-dose-only effect, or another doubt; inactive means no such curve, though single readings can be large or run the other way.

SMILES | Pf growth 48h | HCMV inh | Lassa entry inh | HCV inh | MARV entry inh | Pf growth 96h
CCCCNC(=S)N1CCn2cccc2C1c1ccccc1 (stereo not drawn) | 4.7µM | n | n | n | u | u
COc1ccccc1NC(=O)CN1CCN(CC(=O)Nc2ccc(F)cc2F)CC1 | n | u | n | n | u | 4.1µM
CC(Oc1cccc(Cl)c1)C(=O)Nc1ccc(N2CCOCC2)cc1N1CCOCC1 (stereo not drawn) | 6.57µM | u | n | n | u | u
O=C(Nc1ccc(-c2nc3cccnc3s2)cc1)c1ccco1 | n | n | x | u | x | n
Clc1cccc(Nc2cc3c(cn2)ncn3Cc2ccco2)c1 | x | n | x | x | x | x
Cc1c(-c2nc(N)nc(Nc3ccc(F)cc3)n2)oc2ccccc12 | u | n | n | 10µM | u | u
COc1cc2c(cc1OC)/C(=C/C(=O)c1ccc([N+](=O)[O-])c(C)c1)NCC2 | 9.28µM | n | x | u | x | 5.22µM
C=CCN1c2ccccc2[C@]23C[C@@H](C(=O)OC)N(C(=O)NCCC)C2=NC(C(=O)OC)=C(C(=O)OC)[C@H]13 | 3.29µM | n | x | u | x | 4.15µM
COc1ccc(/C=N/NC(=O)c2ccoc2C)cc1COc1ccc(Cl)cc1 | u | n | u | u | u | u
CCCCCCCCN1C(=O)[C@H](CC(=O)NCC23CC4CC(CC(C4)C2)C3)C[C@@]2(C(=O)OCC)CCC=C12 | x | n | x | x | x | x
CCCCCOc1c(Cl)cc(C(=O)N(Cc2ccc(C)o2)C2CCS(=O)(=O)C2)cc1Cl (stereo not drawn) | x | n | n | x | n | x
COc1ccc(/C=C/C(=O)NC(=S)NNC(=O)c2cccnc2)cc1 | n | n | u | n | u | u
CC1(C)C2CCC1(C)C(NC(=O)CCN1CCCCC1)C2 (stereo not drawn) | n | n | n | n | n | 0.093µM
O=P1(O)Oc2c(c(-c3ccccc3)cc3ccccc23)-c2c(-c3ccccc3)cc3ccccc3c2O1 | x | x | x | x | n | x
CCCC1C(=O)n2c(nc3ccccc32)N=C1C (stereo not drawn) | x | x | x | x | n | x
O=C(Cc1ccc([N+](=O)[O-])cc1)Nc1ccc(O)cc1C(=O)O | n | n | n | n | u | 5.2µM
CCCCCCCCCCOC(=O)C[N+](C)(C)C/C=C(/C)Cl | u | u | n | n | u | 2.3µM
Cc1ccc(OCCCCN2CCCCC2)cc1 | n | n | x | n | x | n
CO[C@H]1C[C@@H]2CC[C@@H](C)[C@@](O)(O2)C(=O)C(=O)N2CCCC[C@H]2C(=O)O[C@H]([C@H](C)C[C@@H]2CC[C@@H](OC(=O)C(C)(CO)CO)[C@H](OC)C2)CC(=O)[C@H](C)/C=C(\C)[C@@H](O)[C@@H](OC)C(=O)[C@H](C)C[C@H](C)/C=C/C=C/C=C/1C | n | x | x | x | x | n
Cc1nc(CSc2nsc(/C=C/N(C)C)c2C#N)cs1 | u | n | n | n | u | 9.28µM
CCN1CCN(c2ncc(C(=O)Nc3ccccc3C(=O)OC)c3ccccc23)CC1 | u | n | u | 7.9µM | 13µM | u
Cc1cccc(CN2CCc3c([nH]c4ccccc34)C2)c1 | n | n | u | n | u | n
CCOc1ccc(NC(=O)C2CC(=O)N(c3ccc(C(C)C)cc3)C2)cc1 (stereo not drawn) | x | n | n | x | n | x
Cc1ccc(OCC(=O)NC2CCCC2)c(C)c1 | n | n | u | n | u | 0.93µM
CN1C(=O)c2ccccc2Sc2ccc(NC(=O)COc3ccccc3)cc21 | x | -63 | u | x | x | x
SMILES | Pf growth 48h | HCMV inh | Lassa entry inh | HCV inh | MARV entry inh | Pf growth 96h
COc1cc(C2/C(=C(\O)c3ccc4c(c3)OCCO4)C(=O)C(=O)N2Cc2ccco2)cc(OC)c1OC (stereo not drawn) | n | n | n | n | n | u
Cc1ccc(C(=O)Nc2ccc(F)cc2)cc1NC1=NC2CS(=O)(=O)CC2S1 (stereo not drawn) | n | -101 | x | n | x | 9.3µM
Cc1ccc(NC(=O)c2ccc(=O)[nH]n2)cc1S(=O)(=O)Nc1ccc(SC(F)F)cc1 | x | n | x | 3.2µM | x | x
COc1ccc(Br)cc1/C=C/C(=O)Nc1ccc2ccccc2c1 | n | n | n | 10µM | u | n
Cc1cc(O)c(CN2CCN(c3ccccc3)CC2)cc1C | 1.5µM | n | n | n | n | x
CC1CCc2c(sc3nc(C(C)(C)C)nc(N4CCN(C(=O)CCl)CC4)c23)C1 (stereo not drawn) | n | -103 | u | u | u | 6.6µM
c1ccc(Nc2nc(-c3ccccc3)ns2)cc1 | n | n | u | u | 10µM | n
CC(OC(=O)c1ccccc1NS(=O)(=O)c1cccc(C(F)(F)F)c1)C(=O)N(C)Cc1ccccc1 (stereo not drawn) | u | u | u | u | 7.08µM | 10.4µM
CSc1nc2nc3c(cc2c(=O)[nH]1)C(O)Oc1ccc(C)cc1-3 (stereo not drawn) | 1.3µM | n | x | n | x | u
COc1ccc(CNC(=O)c2cnc3ccc(C)cn3c2=O)cc1 | x | n | x | x | n | x
C#CCOCCOCCOCCNc1nc(N2CCN(C(=O)CCCCCCCCCCNC(=O)[C@H](CCCCN)n3cc(CCCC(=O)O)nn3)CC2)nc(N2CCN(C(=O)CCCCCCCCCCNC(=O)[C@@H]([C@H](C)O)n3cc(C)nn3)CC2)n1 | 5.2µM | x | x | n | x | 5.9µM
COc1ccc(C(=O)Nc2ccccc2-c2nnn(CC(=O)N3CCOCC3)n2)cc1 | n | u | n | u | n | n
O=c1c(Cc2ccc(Cl)cc2)c(O)ccn1Cc1ccccc1 | u | n | n | u | n | n
C=CCOC(=O)C1=C(C)NC(SCC(=O)Nc2ccc(C)c(Cl)c2)=C(C#N)C1c1ccco1 (stereo not drawn) | 4.1µM | u | n | 6.3µM | 10µM | u
Cc1ccc(-n2ncc3c(NCCC4=CCCCC4)ncnc32)cc1C | x | n | u | x | x | x
Cc1ccc(C(=O)N(C)CC(=O)Nc2ccc(Cl)c(C(F)(F)F)c2)cc1S(=O)(=O)N1CCCCC1 | 9.3µM | n | x | 7.9µM | x | u
Cc1ccsc1-c1cc2nc(NCCCN(C)C)n(C)c(=O)c2s1 | x | n | x | x | x | x
COc1ccc2oc(=O)c(-c3nnc(-c4ccc(C)cc4)o3)cc2c1 | x | n | n | x | x | x
COc1ccccc1-c1nnc2n(CCc3ccccc3)c(=O)c3ccccc3n12 | x | n | n | x | n | x
O=C(CSc1nc2c(c(=O)[nH]1)CN(Cc1ccc3c(c1)OCO3)CC2)Nc1ccc(F)cc1 | x | n | n | x | n | x
O=c1[nH]c(C2CCCN(S(=O)(=O)Cc3ccccc3)C2)nc2c1nnn2Cc1cccc(Cl)c1 (stereo not drawn) | 11.7µM | u | u | n | n | n
CCc1ccc(NC(=O)C2CCN(c3cc(C)nc4c(-c5ccc(Cl)cc5)c(C)nn34)CC2)cc1 | x | n | n | x | n | x
NCCOc1ccc(C23CC4CC(CC(C4)C2)C3)cc1 | n | -85 | x | u | x | n
Cc1cccc(N2CCN(C(=O)c3cc4c(=O)n(C)c5ccccc5c4s3)CC2)c1C | x | n | n | x | n | x
O=C(Cn1cnc2c(nnn2Cc2ccccc2)c1=O)Nc1ccc2c(c1)OCCO2 | n | n | x | n | x | n
